Measurements taken from the supplement of paper PMC12494721.
Where a name gives a salt, the structure may show the parent alone.

Legend:
Details in all cases: incubation time: 27 h, anaerobic, 37 °C;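 for the amine columns active = adjusted P below 0.05 in both replicates with a change the same way and a mean fold change under 0.8 or over 1.25; inactive = the rest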
[1] = test system: Clostridium sporogenes DSM 1664; assay: growth (OD595) fold change vs plate DMSO controls (fold change (ratio)); higher = more growth
Procedure, shortened: (§1)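 Anaerobic mGAM cultures in 96-well plates were grown for 27 h at 37 °C, and absorbance was then read at 595 nm. After blank and compound background correction with 20 µM compound solutions in water, a calibration factor of 5 gave OD. Growth is the fold change relative to the median of each plate's DMSO controls. Values are means of 2 biological replicates, with fold changes above 1.5 set to NA.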

Escherichia coli IAI1 [2] = assay: as above
Procedure, shortened: as §1

[3] = test system: Klebsiella aerogenes DSM 30053; assay: as above
Procedure, shortened: as §1

[4] = test system: Ruminococcus gnavus DSM 108212; assay: as above
Procedure, shortened: as §1

[5] = test system: Klebsiella aerogenes DSM 30053; assay: fold change of Histamine concentration vs plate DMSO controls (fold change (ratio)); higher = more amine produced, active = hit call of the paper (significant change in both replicates, either direction)
Procedure, shortened: (§2)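 Anaerobic mGAM cultures of four gut bacterial strains were grown at 37 °C for 27 h in 80 µL wells, starting at OD 0.1 before 1:1 dilution. Compounds were at 20 µM final (sweeteners 50 µM). Whole cultures were extracted with cold acetonitrile/methanol containing 0.1% formic acid and centrifuged. Amines were quantified by LC–triple-quadrupole MS (dynamic MRM) against external calibration curves and drift-corrected within batch. Each value is the fold change versus plate DMSO controls, averaged over 2 biological replicates.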

[6] = test system: Clostridium sporogenes DSM 1664; assay: fold change of Tryptamine concentration vs plate DMSO controls (fold change (ratio)); higher = more amine produced, active = hit call of the paper (significant change in both replicates, either direction)
Procedure, shortened: as §2

[7] = test system: Ruminococcus gnavus DSM 108212; assay: as above
Procedure, shortened: as §2

Escherichia coli IAI1 [8] = assay: fold change of Putrescine concentration vs plate DMSO controls (fold change (ratio)); higher = more amine produced, active = hit call of the paper (significant change in both replicates, either direction)
Procedure, shortened: as §2

[9] = test system: Klebsiella aerogenes DSM 30053; assay: as above
Procedure, shortened: as §2

Escherichia coli IAI1 [10] = assay: fold change of Cadaverine concentration vs plate DMSO controls (fold change (ratio)); higher = more amine produced, active = hit call of the paper (significant change in both replicates, either direction)
Procedure, shortened: as §2

[11] = test system: Klebsiella aerogenes DSM 30053; assay: as above
Procedure, shortened: as §2

[12] = test system: Ruminococcus gnavus DSM 108212; assay: fold change of 2-Phenylethylamine concentration vs plate DMSO controls (fold change (ratio)); higher = more amine produced, active = hit call of the paper (significant change in both replicates, either direction)
Procedure, shortened: as §2

Structure (SMILES): Cc1nc2n(c(=O)c1CCN1CCC(c3noc4cc(F)ccc34)CC1)CCCC2O (configuration not stated) [Paliperidone] (20 µM)
- growth [1]: 0.897
- growth (Escherichia coli IAI1 [2]): 1.01
- growth [3]: 0.982
- growth [4]: 1
- fold change of Histamine concentration [5]: 1.05 (inactive)
- fold change of Tryptamine concentration [6]: 0.998 (inactive)
- fold change of Tryptamine concentration [7]: 0.966 (inactive)
- fold change of Putrescine concentration (Escherichia coli IAI1 [8]): 1.06 (inactive)
- fold change of Putrescine concentration [9]: 1.02 (inactive)
- fold change of Cadaverine concentration (Escherichia coli IAI1 [10]): 0.993 (inactive)
- fold change of Cadaverine concentration [11]: 0.986 (inactive)
- fold change of 2-Phenylethylamine concentration [12]: 0.983 (inactive)

Structure (SMILES): NC1CCN(c2c(F)cc3c(=O)c(C(=O)O)cn(C4CC4)c3c2Cl)C1 (configuration not stated) [Clinafloxacin] (20 µM)
- growth [1]: 0.00892
- growth (Escherichia coli IAI1 [2]): 0.0142
- growth [3]: 0.102
- growth [4]: 0.356
- fold change of Histamine concentration [5]: 0.118 (active)
- fold change of Tryptamine concentration [6]: 0.0514 (active)
- fold change of Tryptamine concentration [7]: 0.337 (active)
- fold change of Putrescine concentration (Escherichia coli IAI1 [8]): 0.703 (inactive)
- fold change of Putrescine concentration [9]: 0.647 (active)
- fold change of Cadaverine concentration (Escherichia coli IAI1 [10]): 0.233 (active)
- fold change of Cadaverine concentration [11]: 0.942 (inactive)
- fold change of 2-Phenylethylamine concentration [12]: 0.36 (active)

Structure (SMILES): CC1CC(OC(=O)c2ccccc2O)CC(C)(C)C1 (configuration not stated) [Homosalate] (20 µM)
- growth [1]: 1.2
- growth (Escherichia coli IAI1 [2]): 0.987
- growth [3]: 0.984
- growth [4]: 1.1
- fold change of Histamine concentration [5]: 1.04 (inactive)
- fold change of Tryptamine concentration [6]: 0.994 (inactive)
- fold change of Tryptamine concentration [7]: 0.952 (inactive)
- fold change of Putrescine concentration (Escherichia coli IAI1 [8]): 1.23 (inactive)
- fold change of Putrescine concentration [9]: 1 (inactive)
- fold change of Cadaverine concentration (Escherichia coli IAI1 [10]): 1 (inactive)
- fold change of Cadaverine concentration [11]: 0.986 (inactive)
- fold change of 2-Phenylethylamine concentration [12]: 0.922 (inactive)

Structure (SMILES): NC1CCN(c2nc3c(cc2F)c(=O)c(C(=O)O)cn3-c2ccc(F)cc2F)C1 (configuration not stated) [Tosufloxacin hydrochloride] (20 µM)
- growth [1]: 0.0344
- growth (Escherichia coli IAI1 [2]): 0.0566
- growth [3]: 0.173
- growth [4]: 1.45
- fold change of Histamine concentration [5]: 0.0712 (active)
- fold change of Tryptamine concentration [6]: 0.0441 (active)
- fold change of Tryptamine concentration [7]: 0.532 (active)
- fold change of Putrescine concentration (Escherichia coli IAI1 [8]): 0.811 (inactive)
- fold change of Putrescine concentration [9]: 0.642 (active)
- fold change of Cadaverine concentration (Escherichia coli IAI1 [10]): 0.192 (active)
- fold change of Cadaverine concentration [11]: 0.978 (inactive)
- fold change of 2-Phenylethylamine concentration [12]: 0.615 (active)

Structure (SMILES): OC[C@@H](O)[C@@H](O[C@@H]1O[C@H](CO)[C@H](O)[C@H](O)[C@H]1O)[C@H](O)[C@@H](O)CO [Lactitol] (50 µM)
- growth [1]: 1.13
- growth (Escherichia coli IAI1 [2]): 0.949
- growth [3]: 1.01
- growth [4]: 0.988
- fold change of Histamine concentration [5]: 0.988 (inactive)
- fold change of Tryptamine concentration [6]: 0.997 (inactive)
- fold change of Tryptamine concentration [7]: 0.891 (inactive)
- fold change of Putrescine concentration (Escherichia coli IAI1 [8]): 0.938 (inactive)
- fold change of Putrescine concentration [9]: 1.02 (inactive)
- fold change of Cadaverine concentration (Escherichia coli IAI1 [10]): 0.997 (inactive)
- fold change of Cadaverine concentration [11]: 0.998 (inactive)
- fold change of 2-Phenylethylamine concentration [12]: 0.858 (inactive)

Structure (SMILES): NC[C@@H]1O[C@H](O[C@H]2[C@@H](O)[C@H](O[C@@H]3[C@@H](O)[C@H](N)C[C@H](N)[C@H]3O[C@H]3O[C@H](CN)[C@@H](O)[C@H](O)[C@H]3N)O[C@@H]2CO)[C@H](N)[C@@H](O)[C@@H]1O [Neomycin sulfate] (20 µM)
- growth [1]: 0.902
- growth (Escherichia coli IAI1 [2]): 0.997
- growth [3]: 1.02
- growth [4]: 0.938
- fold change of Histamine concentration [5]: 0.893 (inactive)
- fold change of Tryptamine concentration [6]: 1.16 (inactive)
- fold change of Tryptamine concentration [7]: 1.08 (inactive)
- fold change of Putrescine concentration (Escherichia coli IAI1 [8]): 0.954 (inactive)
- fold change of Putrescine concentration [9]: 0.966 (inactive)
- fold change of Cadaverine concentration (Escherichia coli IAI1 [10]): 0.897 (inactive)
- fold change of Cadaverine concentration [11]: 1.02 (inactive)
- fold change of 2-Phenylethylamine concentration [12]: 1.11 (inactive)

Structure (SMILES): Cc1onc(-c2ccccc2)c1-c1ccc(S(N)(=O)=O)cc1 [Valdecoxib] (20 µM)
- growth [1]: 0.979
- growth (Escherichia coli IAI1 [2]): 0.98
- growth [3]: 0.973
- growth [4]: 0.87
- fold change of Histamine concentration [5]: 1.08 (inactive)
- fold change of Tryptamine concentration [6]: 0.955 (inactive)
- fold change of Tryptamine concentration [7]: 0.961 (inactive)
- fold change of Putrescine concentration (Escherichia coli IAI1 [8]): 1.07 (inactive)
- fold change of Putrescine concentration [9]: 0.983 (inactive)
- fold change of Cadaverine concentration (Escherichia coli IAI1 [10]): 1.03 (inactive)
- fold change of Cadaverine concentration [11]: 0.972 (inactive)
- fold change of 2-Phenylethylamine concentration [12]: 0.92 (inactive)

Structure (SMILES): N[C@H](Cc1ccccc1)C(=O)O [D-phenylalanine] (20 µM)
- growth [1]: 1.13
- growth (Escherichia coli IAI1 [2]): 1.02
- growth [3]: 0.991
- growth [4]: 0.917
- fold change of Histamine concentration [5]: 0.946 (inactive)
- fold change of Tryptamine concentration [6]: 1.1 (inactive)
- fold change of Tryptamine concentration [7]: 0.973 (inactive)
- fold change of Putrescine concentration (Escherichia coli IAI1 [8]): 1.06 (inactive)
- fold change of Putrescine concentration [9]: 1.02 (inactive)
- fold change of Cadaverine concentration (Escherichia coli IAI1 [10]): 0.961 (inactive)
- fold change of Cadaverine concentration [11]: 1.01 (inactive)
- fold change of 2-Phenylethylamine concentration [12]: 0.968 (inactive)

Structure (SMILES): CC1(C)O[C@@H]2C[C@H]3[C@@H]4CCC5=CC(=O)C=C[C@]5(C)[C@H]4[C@@H](O)C[C@]3(C)[C@]2(C(=O)CO)O1 [Desonide] (20 µM)
- growth [1]: 0.99
- growth (Escherichia coli IAI1 [2]): 1.02
- growth [3]: 1.01
- growth [4]: 1.21
- fold change of Histamine concentration [5]: 1.05 (inactive)
- fold change of Tryptamine concentration [6]: 1.18 (inactive)
- fold change of Tryptamine concentration [7]: 1.14 (inactive)
- fold change of Putrescine concentration (Escherichia coli IAI1 [8]): 0.903 (inactive)
- fold change of Putrescine concentration [9]: 0.991 (inactive)
- fold change of Cadaverine concentration (Escherichia coli IAI1 [10]): 0.893 (inactive)
- fold change of Cadaverine concentration [11]: 0.997 (inactive)
- fold change of 2-Phenylethylamine concentration [12]: 1.23 (inactive)

Structure (SMILES): CN1Cc2c(N)cccc2C(c2ccccc2)C1 (configuration not stated) [Nomifensine maleate] (20 µM)
- growth [1]: 1.07
- growth (Escherichia coli IAI1 [2]): 0.982
- growth [3]: 1.01
- growth [4]: 1.1
- fold change of Histamine concentration [5]: 0.994 (inactive)
- fold change of Tryptamine concentration [6]: 0.989 (inactive)
- fold change of Tryptamine concentration [7]: 1.04 (inactive)
- fold change of Putrescine concentration (Escherichia coli IAI1 [8]): 0.989 (inactive)
- fold change of Putrescine concentration [9]: 1.01 (inactive)
- fold change of Cadaverine concentration (Escherichia coli IAI1 [10]): 0.935 (inactive)
- fold change of Cadaverine concentration [11]: 1.02 (inactive)
- fold change of 2-Phenylethylamine concentration [12]: 0.992 (inactive)

Structure (SMILES): Clc1ccc(CO/N=C(\Cn2ccnc2)c2ccc(Cl)cc2Cl)c(Cl)c1 [Oxiconazole nitrate] (20 µM)
- growth [1]: 0.912
- growth (Escherichia coli IAI1 [2]): 0.995
- growth [3]: 0.981
- growth [4]: 0.321
- fold change of Histamine concentration [5]: 1.02 (inactive)
- fold change of Tryptamine concentration [6]: 0.91 (inactive)
- fold change of Tryptamine concentration [7]: 0.351 (active)
- fold change of Putrescine concentration (Escherichia coli IAI1 [8]): 1.04 (inactive)
- fold change of Putrescine concentration [9]: 1.05 (inactive)
- fold change of Cadaverine concentration (Escherichia coli IAI1 [10]): 1.03 (inactive)
- fold change of Cadaverine concentration [11]: 1.07 (inactive)
- fold change of 2-Phenylethylamine concentration [12]: 0.629 (inactive)
